High-throughput results deposited in PubChem by several laboratories.
esBAF inh – blocks esBAF chromatin remodeling in mouse ES cells; Bmi1-luciferase knock-in reporter, 24 h; 100% = twice the neutral-well signal; reporter increase, % at 12.5 µM; 350,000 compounds, 2% hits; in the data active = activation above about 40%; inconclusive = no clear call, values can overlap the other calls;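 note: 0% = median of the plate's neutral control wells and 100% = double that signal; a rise in the Bmi1 reporter signal indicates esBAF inhibition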
PHOSPHO1 block – inhibitors of human PHOSPHO1 phosphatase. 290,000 compounds, 1.1% hits. AID 1565. recombinant PHOSPHO1, absorbance phosphatase assay. inhibition, % at 13.3 µM; in the data active = inhibition above about 60%
Wnt act – activators of Wnt/beta-catenin signaling; Wnt/beta-catenin reporter cell assay, activator, plate reader; activation, % at 9.35 µM; 300,000 compounds, 1.2% hits; in the data active = activation above about 30%, passing the limit was not always enough; inconclusive = no clear call, values can overlap the other calls;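 note: 0% = neutral control wells and 100% = positive control wells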
APOBEC3G inh – APOBEC3G (human) deaminase inhibition; Q9HC16; recombinant A3G, ssDNA deamination FAM/TAMRA fluorescence; inhibition, % at 20 µM; 330,000 compounds, 0.28% hits;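 active = inhibition of at least 40% at 20 µM, with no more than 30% in the related APOBEC3A deaminase screen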;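 note: plate controls were DMSO wells with A3G for no effect and wells lacking A3G enzyme for full effect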
Target sequence (Q9HC16 whole entry, looked up): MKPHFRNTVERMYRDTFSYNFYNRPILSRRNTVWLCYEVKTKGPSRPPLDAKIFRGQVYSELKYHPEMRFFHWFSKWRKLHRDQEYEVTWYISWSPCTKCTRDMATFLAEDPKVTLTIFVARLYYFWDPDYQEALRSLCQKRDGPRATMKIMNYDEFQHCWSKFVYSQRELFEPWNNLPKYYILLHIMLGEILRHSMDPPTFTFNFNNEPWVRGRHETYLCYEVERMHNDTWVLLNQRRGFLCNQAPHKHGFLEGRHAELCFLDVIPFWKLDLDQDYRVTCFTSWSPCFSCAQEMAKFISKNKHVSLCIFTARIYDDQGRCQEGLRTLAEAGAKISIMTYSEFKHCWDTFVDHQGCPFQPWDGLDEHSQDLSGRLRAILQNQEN
A3A deaminase – inhibitors of human APOBEC3A DNA deaminase | recombinant A3A, FAM/TAMRA ssDNA deamination fluorescence | P31941 | 330,000 compounds, 0.41% hits | inhibition, % at 20 µM;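 active = at least 40% inhibition at 20 µM here, with at most 30% in a related deaminase screen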;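 note: plate controls were A3A with DMSO for no effect and wells lacking A3A enzyme for full effect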
Target sequence (P31941 whole entry, looked up): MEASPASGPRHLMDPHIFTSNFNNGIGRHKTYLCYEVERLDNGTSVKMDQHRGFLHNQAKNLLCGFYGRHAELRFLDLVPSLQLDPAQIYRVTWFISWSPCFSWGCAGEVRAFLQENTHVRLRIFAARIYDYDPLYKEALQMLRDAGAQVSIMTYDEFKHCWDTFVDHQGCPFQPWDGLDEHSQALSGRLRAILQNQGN
MITF TRPM1 HTS – MITF TRPM1 promoter activation in melanoma cells; activation, % at 12.5 µM; SK-MEL-5 TRPM1-promoter luciferase, 24 h; % of positive control, neutral wells = 0; 300,000 compounds, 0.75% hits;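 active = mean activation of at least 80% with every replicate also reaching 80%; inconclusive = mean reaches 80% but some replicate falls short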;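 note: 0% = neutral control wells and 100% = parthenolide positive control wells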
Active calls of the source: *; ? = inconclusive; . = no result given; ! = a repeat was not active. Compounds with a hit are over-represented: about 3.6% of the library has one in this group of screens.

SMILES | esBAF inh | PHOSPHO1 block | Wnt act | APOBEC3G inh | A3A deaminase | MITF TRPM1 HTS
COC(=O)CSC1=NP(=S)(SCC(=O)OC)N2CCCC2=C1C#N (centres undefined) | -5.4 | 67.4* | . | -2.6 | -1.2 | -8.8
COC(=O)[C@@H]1[C@@H](CO)[C@@H]2Cn3c(cccc3=O)[C@H]1N2C(=O)C1CCC1 | -1.6 | . | . | . | . | .
CC[N+]12CCC(CC1)C(C(O)(c1ccccc1)c1ccccc1)C2 (centres undefined) | . | 19.5 | -0.1 | -5.1 | 0.0 | -3.3
Cc1ccc(C(O)(c2ccc(C)c(C)c2)C2CN3CCC2CC3)cc1C (centres undefined) | 4.6 | 37.5 | -2.6 | -5.0 | -1.1 | -82.2
O=C1Nc2ccccc2/C1=C/c1cnc[nH]1 | 16.9 | 36.3 | 3.7 | 3.7 | 3.6 | -17.1
CC=Cc1ccc2n(c1=O)C[C@@H]1[C@@H](CO)[C@H](C(=O)OC)[C@H]2N1CC1CCCCC1 (mixture of isomers) | 0.8 | . | . | . | . | .
CN1C(=O)C(C)(C2=CCCCC2)C(=O)NC1=S (centres undefined) | . | . | -3.1 | . | . | -4.2
Oc1cc(O)cc(/C=C/c2ccc(O)cc2O)c1 | -6.6 | . | . | -9.6 | -4.7 | 94.3*
COc1ccc2c(c1)/C(=C/c1cnc[nH]1)C(=O)N2 | 52.3* | 20.2 | 13.3 | -3.8 | 4.6 | -33.5
C[N+]1(C)[C@@H]2CC[C@H]1CC(OC(=O)C(CO)c1ccccc1)C2 (some centres undefined) | -3.5 | 6.0 | -1.2 | -1.8 | -0.4 | 10.9
CCOC(=O)c1c(C)c(P(=S)(N2CCOCC2)N2CCOCC2)n(C)c1C | -6.4 | 61.0* | -1.1 | -3.0 | -3.3 | 3.1
Cn1ncnc2c(=O)n(C)c(=O)nc1-2 | -82.8 | 78.7* | . | -3.7 | -1.9 | -102.8
Cc1ccc(N2C(=O)NC(=O)/C(=C\c3cccn3C(C)(C)C)C2=O)cc1 | . | 60.0* | -5.6 | -2.4 | 2.6 | 8.4
CC(=O)c1ccc(-c2ccccc2)cc1 | 33.7* | 16.0 | 15.3 | -12.0 | -0.2 | 31.9
Cc1ccccc1S(=O)(=O)N1[C@@H]2Cn3c(ccc(-c4cccnc4)c3=O)[C@H]1[C@@H](C(=O)O)[C@@H]2CO | -3.5 | . | . | . | . | .
CN(C)C(=O)[C@@H]1[C@@H](CO)[C@@H]2Cn3c(cccc3=O)[C@H]1N2CC1CC1 | -1.8 | . | . | . | . | .
COc1cc(CC2C(=O)N(C)C(=O)N(C)C2=O)ccc1OCc1ccccc1 | 45.9* | -16.0 | 28.0 | -1.4 | 0.4 | 42.7
CC(=O)c1ccc(OC(=O)N(C)c2ccccc2)cc1 | . | 12.0 | 27.1 | -3.7 | -2.1 | 35.9
CCCNC(=O)N1CCC2(CC1)OCCO2 | -4.4 | 61.5* | . | -6.2 | -3.8 | 31.4
C[C@]12CC[C@H]3[C@@H](CCC4=CC(=O)CC[C@@]43C)[C@@H]1CC[C@@H]2O | 5.3 | . | 33.3*! | -0.1 | -2.3 | -25.0
CCCNC(=O)[C@@H]1[C@@H](CO)[C@@H]2Cn3c(cccc3=O)[C@@H]2N1C | 3.3 | . | . | . | . | .
CC/C(=N\NC(N)=O)c1c(O)[nH]c(=O)[nH]c1=O | . | 22.6 | 73.6* | -10.0 | -3.8 | -1.5
S=C=Nc1ccccn1 | 23.9 | 61.2* | 17.7 | -11.5 | 1.1 | 7.3
CCCCn1c(NS(=O)(=O)c2ccccc2)c(C(=O)OCC)c2nc3ccccc3nc21 | . | 83.4* | . | . | . | -14.4
CN1C(=O)NC(=O)/C(=C/c2ccc([N+](=O)[O-])o2)C1=O | . | 16.6 | -1.5 | 31.3 | 66.3 | .
SMILES | esBAF inh | PHOSPHO1 block | Wnt act | APOBEC3G inh | A3A deaminase | MITF TRPM1 HTS
CN(C)C(=O)Oc1ccc2c(c1)O/C(=C\c1ccc(Cl)cc1)C2=O | ? | 46.0 | 8.9 | -2.1 | 1.6 | 103.7*
CN1C(=O)NC(=O)C(C)(C2=CCCCC2)C1=O (centres undefined) | 27.5 | . | 0.1 | -1.2 | 2.5 | 99.9*
C=CCn1c(O)c(/C(CC)=N/NC(=S)Nc2ccccc2)c(=O)[nH]c1=O | . | 66.8* | 3.8 | 3.4 | -4.0 | .
COC(=O)[C@H]1[C@H](CO)[C@H]2Cn3c(ccc(-c4cncnc4)c3=O)[C@@H]1N2S(=O)(=O)c1ccccc1C | -3.5 | . | . | . | . | .
O=C(c1ccccc1)C1NC1c1ccccc1 (centres undefined) | 49.1* | 45.0 | -3.9 | -8.2 | -3.7 | 18.2
CN1CC(C(=O)c2ccccc2)C(C(=O)c2ccccc2)C1 (centres undefined) | 56.7* | 12.4 | 2.4 | -1.2 | -1.9 | .
Cc1ccc(N2C(=O)NC(=O)/C(=C/c3ccoc3)C2=O)cc1 | . | 22.6 | 1.9 | . | . | .
O=C1NC(=O)N(c2ccccc2)C(=O)/C1=C\c1ccc([N+](=O)[O-])o1 | . | 62.3* | . | 82.5 | 87.7 | .
Cc1cc(O)c(CN2CCN(c3ccccc3)CC2)cc1C | -0.8 | 18.0 | . | 5.8 | 4.4 | 1.6
Cc1cccc(S(=O)(=O)N2[C@@H]3c4ccc(-c5cccc(F)c5)c(=O)n4C[C@H]2[C@H](CO)[C@H]3C(=O)O)c1 | 0.4 | . | . | . | . | .
C[C@H](CO)N1C[C@H](C)[C@H](CN(C)C(=O)Oc2cccc3ccccc23)OCc2cn(nn2)CCCC1=O | -1.1 | . | . | . | . | .
O=C1NC(=S)NC(=O)C12C(c1ccc(F)cc1)NC(=S)NC2c1ccc(F)cc1 (centres undefined) | -3.9 | 95.4* | -6.9 | -6.2 | -2.3 | .
CC=Cc1ccc2n(c1=O)C[C@H]1[C@H](CO)[C@@H](C(=O)OC)[C@@H]2N1CC1CCCCC1 (mixture of isomers) | -2.2 | . | . | . | . | .
Cc1ccc(N2C(=O)NC(=O)C3(Cc4ccccc4N4CCN(c5ccccc5)CC43)C2=O)cc1 (centres undefined) | ? | 72.5* | . | 6.1 | -0.8 | 9.9
Cc1cc(C(=O)N=Nc2c(O)n(C)c3ccccc23)c(C)o1 | 35.7 | -9.4 | . | -4.0 | 4.8 | 87.0*
Cc1ccc2c(c1)C1CN(C)CCC1N2C(=O)c1cccs1 (centres undefined) | . | -30.1 | -0.4 | 1.9 | -0.6 | -26.1
COC(=O)[C@H]1[C@H](CO)[C@H]2Cn3c(ccc(-c4cccc(OC)c4)c3=O)[C@@H]1N2C(=O)c1ccccc1F | 5.1 | . | . | . | . | .
c1ccc(P(c2ccccc2)c2ccccn2)cc1 | -0.3 | 28.1 | -0.9 | -9.8 | -4.0 | 3.4
O=C1/C(=C/c2ccccc2)C[C@@]2(O)[C@H]3Cc4ccc(O)c5c4[C@@]2(CCN3CC2CC2)C1O5 (some centres undefined) | 54.1* | . | . | 3.3 | 0.9 | -108.4
O=C(Cc1ccccc1)N1C[C@@H]2[C@H](c3ccccc31)[C@H](CO)N2Cc1ccccc1 | -2.7 | . | . | . | . | .
Cc1nn(CC(C)C)c(Cl)c1C(=O)NC1CCC(C)CC1 (centres undefined) | 66.2* | . | 29.0 | -8.4 | -3.6 | 95.6*
CCCN1[C@@H]2Cn3c(cccc3=O)[C@H]1[C@@H](C(=O)N(C)C)[C@@H]2CO | 0.0 | . | . | . | . | .
CC(C)(C)c1cc(O)ccc1O | . | . | -0.4 | . | . | .
Cc1cc(C(=O)OCC(=O)Nc2ccccc2F)c(C)n1C1CC1 | 56.6* | . | 9.4 | -8.4 | -3.9 | 85.3*
c1ccc2oc(-c3ccc4c(c3)CNCc3cnnn3-4)cc2c1 | 66.1* | . | 2.6 | . | . | .
CC(C)c1onc(C(=O)N2CCC3(CC2)OCCO3)c1[N+](=O)[O-] | 0.4 | 63.6* | 2.4 | 0.5 | 3.1 | -2.4
